A selection: hits, their analogues and other compounds. The true share with any hit is near 8.1%.
KB-V1 MDR tox: qHTS assay for MDR1-selective chemotherapeutics: Primary screen using the drug-selected MDR subline cells KB-V1 | Potency, µM (series often up to 46.1 µM), most hits filed as cytotoxic | actives 3.4% (n = 400,000) | KB-V1 MDR cells viability, CellTiter-Glo, 72 h | AID 1347076, 2019; note: % is set by controls: 0 for no effect and ±100 for the full control effect; nearly all actives have a fitted effect of over 60% in size
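Compound-treated KB-V1 multidrug-resistant cells, 72 h, 37 degrees C; viability by CellTiter-Glo. Fitted qHTS curves give the values.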
KB-3-1 cytotox: qHTS assay for MDR1-selective chemotherapeutics: Primary screen using the parental adenocarcinoma cell KB-3-1. KB-3-1 viability, CellTiter-Glo ATP luminescence, 72 h. actives 1.4% (n = 400,000). Potency, µM (doses to about 46.1 µM), hits mostly cytotoxic; note: % is set by controls: 0 for no effect and ±100 for the full control effect; nearly all actives have a fitted effect of over 60% in size
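Viability of parental KB-3-1 cells, measured by CellTiter-Glo luminescence, followed a 72 h incubation at 37 °C with pinned compounds in phenol-red-free DMEM containing 10% FBS.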
ELG1 DNA repair: qHTS screen for small molecules that inhibit ELG1-dependent DNA repair in human embryonic kidney (HEK293T) cells expressing luciferase-tagged ELG1 | HEK293T ELG1-luciferase reporter, luminescence, 16 h; DNA damage induced by 5-fluorouridine | Potency, µM (titrated, usually from 46.1 µM), for inactives: at the top dose activity change, negative = inhibition, usual class: inhibitors | actives 2.3% (n = 330,000) | AID 504467, 2011; note: % is set by controls: 0 for no effect and ±100 for the full control effect; nearly all actives have a fitted effect of over 55% in size
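Cells (2,000 per well) received 5-fluorouridine plus test compound or DMSO and were incubated 16 hr at 37 °C, 5% CO2. Luciferase activity was read by luminescence 30 min after ONE-Glo addition; signal suppression marked inhibition of damage-induced ELG1 function.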
SW480 rerep: A quantitative high throughput screen for small molecules that induce DNA re-replication in SW480 colon adenocarcinoma cells | SW480 DNA re-replication, Hoechst DNA content imaging, 48 h | Potency, µM (doses to about 46.1 µM), for inactives: top-dose re-replication activation, actives largely listed as activators | AID 624297, 2012 | actives 1.8% (n = 340,000); note: % of control where 0% means no effect; nearly all actives have a fitted effect of over 55% in size
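Compounds, transferred as 23 nL by pin tool, were incubated with cells for 48 hr; DNA content per nucleus was then quantified by Hoechst staining and fluorescence plate imaging.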
MCF10A rereplic: A quantitative high throughput screen for small molecules that induce DNA re-replication in MCF 10a normal breast cells; AID 624296, 2012; actives 2.9% (n = 350,000); Potency, µM (doses to about 46.1 µM), for inactives: top-dose activity, positive = re-replication, usual class: activators; MCF 10A DNA re-replication, Hoechst nuclear intensity, 48 h; note: % of control where 0% means no effect; nearly all actives have a fitted effect of over 50% in size
Starred values were filed as active, the others as inactive. Calls come from the whole dose curve; as a rule, active = well fitted curve in the direction sought with a large enough effect; inconclusive = small, poorly fitted or top-dose-only effect, or another doubt; inactive = no such curve, though single readings can be large; an effect the other way counts as inactive or inconclusive. Potency is the fitted concentration of half-maximal effect.

CCSc1ncc(Cl)c(C(=O)Nc2ccc(S(=O)(=O)N(C)c3ccccc3)cc2)n1 was read as KB-V1 MDR tox inactive and KB-3-1 cytotox inactive.
CC(=O)c1c(C)[nH]c(C(=O)OCC(=O)Nc2cccc(S(=O)(=O)N3CCCC3)c2)c1C was read as KB-V1 MDR tox inconclusive, KB-3-1 cytotox 2.3µM*, ELG1 DNA repair inconclusive, SW480 rerep -6% and MCF10A rereplic 23%.
Screening Cc1ccc(C)c(-c2cc(C(=O)NNC(=S)NCC(C)C)c3ccccc3n2)c1 returned KB-V1 MDR tox inconclusive, KB-3-1 cytotox inactive, ELG1 DNA repair -20%, SW480 rerep -4% and MCF10A rereplic inconclusive.
For Cc1ccc(S(=O)(=O)NCc2ccccc2)cc1C(=O)N1CCCCCCC1 the results were KB-V1 MDR tox 9.2µM*, KB-3-1 cytotox inactive, ELG1 DNA repair -19%, SW480 rerep inconclusive and MCF10A rereplic 25%.
For Cc1cc(C)n2nc(S(=O)(=O)Nc3c(Cl)cccc3Cl)nc2n1 the results were KB-V1 MDR tox inactive, KB-3-1 cytotox inactive, ELG1 DNA repair 0%, SW480 rerep -24% and MCF10A rereplic -17%.
`CCN=c1scc(C)n1/N=C/c1cc(Br)c(O)c(Br)c1` gave KB-V1 MDR tox inconclusive, KB-3-1 cytotox inconclusive, ELG1 DNA repair inconclusive, SW480 rerep -3% and MCF10A rereplic 21µM*.
`O=C(CC(=O)OCc1ccccc1)OCc1ccccc1` gave KB-V1 MDR tox inactive, KB-3-1 cytotox inactive, SW480 rerep 0% and MCF10A rereplic -3%.
Screening O=C(N/N=C/c1cccc(O)c1)c1cc(-c2ccc3c(c2)OCO3)n[nH]1 returned KB-V1 MDR tox inconclusive, KB-3-1 cytotox inactive, ELG1 DNA repair inconclusive, SW480 rerep -9% and MCF10A rereplic 14%.
For O=C(Cn1cnc2c(nnn2Cc2ccc(F)cc2)c1=O)Nc1ccc2c(c1)OCCO2 the results were KB-V1 MDR tox inactive, KB-3-1 cytotox inactive, ELG1 DNA repair 8%, SW480 rerep inconclusive and MCF10A rereplic 16µM*.
For Cc1cc(N2CCN(C)CC2)nc2ccc(NC(=O)c3ccc4c(c3)OCO4)cc12 the results were KB-V1 MDR tox inactive, KB-3-1 cytotox 7.3µM*, ELG1 DNA repair inconclusive, SW480 rerep 27% and MCF10A rereplic inconclusive.
Screening O=C(O)c1ccc(-c2cccc(Cl)c2)o1 returned KB-V1 MDR tox inactive, KB-3-1 cytotox inactive, SW480 rerep 2% and MCF10A rereplic 6%.
O=C(Nc1cccc2c1CCCC2)c1ccc(Cl)c([N+](=O)[O-])c1 was read as KB-V1 MDR tox inconclusive, KB-3-1 cytotox inconclusive, ELG1 DNA repair 16%, SW480 rerep inconclusive and MCF10A rereplic inconclusive.
`COc1cccc(/C=C/c2nc(S(=O)(=O)c3ccccc3)c(N(C)C)o2)c1` gave KB-V1 MDR tox inactive, KB-3-1 cytotox inactive, ELG1 DNA repair -28%, SW480 rerep inconclusive and MCF10A rereplic 12µM*.
CCOC(=O)N1CCN(Cc2ccc(O)c3ncccc23)CC1 was read as KB-V1 MDR tox inactive, KB-3-1 cytotox inconclusive, ELG1 DNA repair 8%, SW480 rerep 5.8µM* and MCF10A rereplic 21µM*.
Cc1ccccc1CCNC(=O)c1ccc(Cl)c(S(=O)(=O)N2CC(C)OC(C)C2)c1 (centres undefined) was read as KB-V1 MDR tox 1.8µM*, KB-3-1 cytotox 5.2µM*, ELG1 DNA repair inconclusive, SW480 rerep 7% and MCF10A rereplic inconclusive.
For O=C(Nc1ccc(S(=O)(=O)N2CCCC2)cc1)c1ccc(CN2CCOCC2)cc1 the results were KB-V1 MDR tox inconclusive, KB-3-1 cytotox inconclusive, ELG1 DNA repair inconclusive, SW480 rerep -6% and MCF10A rereplic 4%.
COc1cc(C2c3cc4c(cc3CC3COC(=O)N32)OCO4)cc(OC)c1OC (centres undefined) was read as KB-V1 MDR tox 2.1µM*, KB-3-1 cytotox 0.73µM*, SW480 rerep 1.2µM* and MCF10A rereplic 1.3µM*.
Screening Cn1c(=O)[nH]c(=O)c2c1nc(CN1CCN(c3cccc(Cl)c3)CC1)n2CCCc1ccccc1 returned KB-V1 MDR tox inactive, KB-3-1 cytotox inactive, ELG1 DNA repair 9.2µM*, SW480 rerep -2% and MCF10A rereplic -3%.
`COc1ccc(C(C)NC(=O)c2cccc([N+](=O)[O-])c2)cc1OC` (centres undefined) gave KB-V1 MDR tox 16µM*, KB-3-1 cytotox inactive, ELG1 DNA repair 7%, SW480 rerep 7% and MCF10A rereplic -1%.
Screening COCCn1c(N)c(C(=O)Nc2sc3c(c2C(=O)OC)CCCC3)c2nc3ccccc3nc21 returned KB-V1 MDR tox inactive, KB-3-1 cytotox inactive, ELG1 DNA repair 7%, SW480 rerep 1% and MCF10A rereplic 1%.
For O=C(CSc1nc2ccccc2[nH]1)c1ccc2c(c1)OCO2 the results were KB-V1 MDR tox 18µM*, KB-3-1 cytotox inactive, ELG1 DNA repair inconclusive, SW480 rerep 7% and MCF10A rereplic -1%.
For N#Cc1cnn(-c2nc3sc4c(c3c(=O)[nH]2)CCCC4)c1N the results were KB-V1 MDR tox inactive, KB-3-1 cytotox inconclusive, ELG1 DNA repair inconclusive, SW480 rerep -6% and MCF10A rereplic inconclusive.
`CCOC(=O)N1CCN(C(=O)c2ccc(CSc3ccc(Cl)cc3)cc2)CC1` gave KB-V1 MDR tox inactive, KB-3-1 cytotox inactive, ELG1 DNA repair inconclusive, SW480 rerep 0% and MCF10A rereplic 0%.
For Cc1ccc(-c2n[nH]c(=O)c3ccccc23)cc1S(=O)(=O)Nc1ccccc1 the results were KB-V1 MDR tox 21µM*, KB-3-1 cytotox inconclusive, ELG1 DNA repair inconclusive, SW480 rerep 1% and MCF10A rereplic inconclusive.
Cc1ccc(NC(=O)Cc2ccccc2F)cc1S(=O)(=O)N1CCCCCC1 was read as KB-V1 MDR tox inactive, KB-3-1 cytotox inconclusive, ELG1 DNA repair 12µM*, SW480 rerep -3% and MCF10A rereplic 17%.
Cc1nnc(NC(=O)Nc2cccc(Cl)c2)s1 was read as KB-V1 MDR tox inconclusive, KB-3-1 cytotox inactive, ELG1 DNA repair -6%, SW480 rerep -6% and MCF10A rereplic -2%.
For Cc1ccccc1OCc1occc1C(=O)Nc1cccc(-n2cnnn2)c1 the results were KB-V1 MDR tox inconclusive, KB-3-1 cytotox 16µM*, ELG1 DNA repair inconclusive, SW480 rerep -3% and MCF10A rereplic -6%.
